Results filed as inconclusive are left out. A call without a number means that no potency is given here. Activity calls are given as the source filed them. Unless noted, the call rests on the fitted dose curve; in most records, active means well fitted curve in the direction sought with a large enough effect in the repeat runs; inconclusive means weak or mixed curves; inactive means no such curve, though single readings can be large; an effect the other way counts as inactive or inconclusive.
Tests used:
[1] = qHTS assay to identify aromatase inhibitors - cell viability counter screen (AID 743084);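 further: cells stimulated with testosterone during compound exposure; nearly all actives have a fitted effect of over 55% in size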
[2] = biological target: Aryl hydrocarbon receptor (Homo sapiens) (UniProt P35869); assay: qHTS assay to identify small molecule that activate the aryl hydrocarbon receptor (AhR) signaling pathway (AID 743085); further: nearly all actives have a fitted effect of over 15% in size; further: potency means the concentration at half of the fitted maximal effect;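 on activation: HG2L7.5c1 human HepG2 liver cells with stably integrated DRE-driven firefly reporter; series mostly up to about 70 µM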
Aryl hydrocarbon receptor (Homo sapiens), sequence (P35869 whole entry, looked up): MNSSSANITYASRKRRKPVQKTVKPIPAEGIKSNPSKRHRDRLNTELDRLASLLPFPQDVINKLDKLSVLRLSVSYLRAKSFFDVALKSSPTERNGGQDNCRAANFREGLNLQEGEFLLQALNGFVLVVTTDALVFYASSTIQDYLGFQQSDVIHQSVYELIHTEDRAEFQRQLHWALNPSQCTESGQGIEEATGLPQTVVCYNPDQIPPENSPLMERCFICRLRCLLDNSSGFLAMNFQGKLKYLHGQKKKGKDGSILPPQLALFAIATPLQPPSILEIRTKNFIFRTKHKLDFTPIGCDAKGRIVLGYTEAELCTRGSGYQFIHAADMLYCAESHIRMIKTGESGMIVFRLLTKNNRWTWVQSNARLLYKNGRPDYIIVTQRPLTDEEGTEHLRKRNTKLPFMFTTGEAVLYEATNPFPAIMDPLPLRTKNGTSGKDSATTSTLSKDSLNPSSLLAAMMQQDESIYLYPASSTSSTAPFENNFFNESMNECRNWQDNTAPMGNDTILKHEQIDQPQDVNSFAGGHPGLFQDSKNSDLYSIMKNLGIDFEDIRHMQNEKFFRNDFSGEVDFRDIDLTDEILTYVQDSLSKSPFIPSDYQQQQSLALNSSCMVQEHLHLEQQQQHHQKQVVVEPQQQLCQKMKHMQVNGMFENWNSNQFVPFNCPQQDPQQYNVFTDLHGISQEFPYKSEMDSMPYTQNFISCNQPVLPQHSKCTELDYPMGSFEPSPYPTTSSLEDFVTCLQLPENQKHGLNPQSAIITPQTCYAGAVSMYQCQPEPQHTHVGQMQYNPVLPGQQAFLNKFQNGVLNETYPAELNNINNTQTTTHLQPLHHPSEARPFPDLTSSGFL
Outline: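 A multiplexed format paired cell viability (CellTiter-Fluor fluorescence) with AhR-dependent luciferase output (ONE-Glo luminescence) in the same wells of HepG2 DRE-luc cells after 24 h compound exposure at 37C.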

[3] = biological target: Peroxisome proliferator-activated receptor gamma (Homo sapiens) (UniProt P37231); assay: qHTS assay to identify small molecule agonists of the peroxisome proliferator-activated receptor gamma (PPARg) signaling pathway (AID 743094; active means well fitted activation curve with a large enough effect in the signal ratio in the repeat runs, not every such curve was filed as active; the % refers to the signal ratio)
Peroxisome proliferator-activated receptor gamma (Homo sapiens), sequence (P37231 whole entry, looked up): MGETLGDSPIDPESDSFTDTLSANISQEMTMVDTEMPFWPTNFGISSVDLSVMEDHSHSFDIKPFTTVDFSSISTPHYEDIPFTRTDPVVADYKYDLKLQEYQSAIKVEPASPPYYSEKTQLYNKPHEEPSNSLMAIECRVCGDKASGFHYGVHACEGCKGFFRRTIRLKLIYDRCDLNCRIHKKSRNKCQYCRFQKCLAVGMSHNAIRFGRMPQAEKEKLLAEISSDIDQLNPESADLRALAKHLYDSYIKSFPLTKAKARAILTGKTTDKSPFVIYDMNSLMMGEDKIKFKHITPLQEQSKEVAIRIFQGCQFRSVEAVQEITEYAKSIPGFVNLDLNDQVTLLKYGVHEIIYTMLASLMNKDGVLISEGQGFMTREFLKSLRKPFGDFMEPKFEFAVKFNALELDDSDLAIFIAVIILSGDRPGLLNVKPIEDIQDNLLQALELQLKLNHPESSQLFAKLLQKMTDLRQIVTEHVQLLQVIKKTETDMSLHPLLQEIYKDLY
Outline: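 Agonism was assessed in a beta-lactamase reporter system, HEK293H cells with a stably integrated UAS-bla construct under PPARg control; the 17 h treatment at 37C preceded a 1 h room-temperature FRET substrate read.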

[4] = biological target: Peroxisome proliferator-activated receptor gamma (Homo sapiens) (UniProt P37231); assay: qHTS assay to identify small molecule antagonists of the peroxisome proliferator-activated receptor gamma (PPARg) signaling pathway (AID 743191; calls by dose curve; further: series mostly up to about 63 µM; nearly all actives have a fitted effect of over 30% in size)
Outline: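 Beta-lactamase reporter under UAS control in HEK293H PPARg-bla cells; compound treatment 17 h at 37C. Read-out: fluorescence intensity after 1 h room-temperature incubation with LiveBLAzer B/G FRET substrate.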

[5] = qHTS assay to identify small molecule antagonists of the peroxisome proliferator-activated receptor gamma (PPARg) signaling pathway - cell viability counter screen (AID 743194); further: nearly all actives have a fitted effect of over 55% in size
Outline: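 Viability was measured as CellTiter-Glo luminescence in GeneBLAzer PPARg UAS-bla HEK293H cells. These cells had been exposed 17 h at 37 C to compounds together with rosiglitazone at 50 nM final, with the beta-lactamase readout taken in the same wells.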

[6] = qHTS assay for small molecule agonists of the antioxidant response element (ARE) signaling pathway (AID 743202; active means well fitted activation curve with a large enough effect in the signal ratio in the repeat runs, not every such curve was filed as active; the % refers to the signal ratio)
Outline: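 Beta-lactamase reporter activity, read as fluorescence intensity, reflects ARE/Nrf2 pathway induction in HepG2 cells after 16 h compound exposure at 37 C; substrate loading was 2 h at room temperature.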

[7] = qHTS assay for small molecule agonists of the antioxidant response element (ARE) signaling pathway - cell viability counter screen (AID 743203; calls by dose curve; further: nearly all actives have a fitted effect of over 55% in size)
Outline: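 ATP content via CellTiter-Glo luminescence served as the viability measure. Cells: ARE-bla HepG2, 2,000 per well. Exposure: 16 hrs, 37C/5% CO2.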

[8] = qHTS assay for small molecule activators of the heat shock response signaling pathway - cell viability counter screen (AID 743209); further: nearly all actives have a fitted effect of over 50% in size
Outline: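 Compounds dissolved in DMSO were added to overnight-plated HSE-bla HeLa cells and left 5 h at 37 C. Cell viability was quantified by luminescence using CellTiter-Glo.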

[9] = qHTS assay for small molecule activators of the heat shock response signaling pathway (AID 743210; active means well fitted activation curve with a large enough effect in the signal ratio in the repeat runs, with a control signal flat, not every such curve was filed as active; the % refers to the signal ratio;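 further: HeLa cells with beta-lactamase reporter driven by heat shock elements; series mostly up to about 63 µM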)
Outline: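 Fluorescence from a cleaved B/G FRET substrate (2.5 h, room temp) reports HSE-driven beta-lactamase in HeLa cells treated 5 h at 37 C with DMSO-dissolved compounds.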

[10] = qHTS assay to identify small molecule agonists of the peroxisome proliferator-activated receptor delta (PPARd) signaling pathway - cell viability counter screen (AID 743211); further: nearly all actives have a fitted effect of over 55% in size
Outline: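 Tox21 library compounds, delivered in DMSO, were incubated 17 h with PPARd-bla HEK293H cells; cytotoxicity was taken from CellTiter-Glo luminescence read 30 min after reagent addition.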

[11] = biological target: Peroxisome proliferator-activated receptor delta (Homo sapiens) (UniProt Q03181); assay: qHTS assay to identify small molecule agonists of the peroxisome proliferator-activated receptor delta (PPARd) signaling pathway (AID 743212; calls by dose curve)
Peroxisome proliferator-activated receptor delta (Homo sapiens), sequence (Q03181 whole entry, looked up): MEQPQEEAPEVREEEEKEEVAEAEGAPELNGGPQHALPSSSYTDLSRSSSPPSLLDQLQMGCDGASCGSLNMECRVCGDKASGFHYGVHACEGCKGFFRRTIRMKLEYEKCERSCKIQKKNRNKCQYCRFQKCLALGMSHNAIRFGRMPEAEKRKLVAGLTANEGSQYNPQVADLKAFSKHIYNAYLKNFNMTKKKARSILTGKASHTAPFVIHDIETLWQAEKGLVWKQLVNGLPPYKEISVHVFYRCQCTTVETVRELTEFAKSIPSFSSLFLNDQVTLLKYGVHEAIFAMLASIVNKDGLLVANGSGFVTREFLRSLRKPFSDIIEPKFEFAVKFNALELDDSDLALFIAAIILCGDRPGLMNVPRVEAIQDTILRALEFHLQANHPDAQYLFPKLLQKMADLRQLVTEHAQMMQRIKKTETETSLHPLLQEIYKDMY
Outline: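 Steps: seed PPARd-bla HEK293H cells; incubate 5 h, 37 C, 5% CO2; add compounds in DMSO; incubate, 37 C; add LiveBLAzer B/G FRET substrate; hold 2 h at room temperature; measure fluorescence.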

[12] = qHTS assay to identify small molecule antagonists of the peroxisome proliferator-activated receptor delta (PPARd) signaling pathway - cell viability counter screen (AID 743213); further: nearly all actives have a fitted effect of over 50% in size
Outline: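 PPARd-bla HEK293H cells (3000/well) got compound plus 300 nM L165041 agonist for 17 h at 37 C. Viability in the same wells came from CellTiter-Glo luminescence after 30 min at room temperature.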

[13] = biological target: Peroxisome proliferator-activated receptor delta (Homo sapiens) (UniProt Q03181); assay: qHTS assay to identify small molecule antagonists of the peroxisome proliferator-activated receptor delta (PPARd) signaling pathway (AID 743215; active means well fitted inhibition curve with a large enough effect in the signal ratio in the repeat runs, not every such curve was filed as active; the % refers to the signal ratio;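 further: cells stimulated with agonist L165041 at 300 nM final during compound exposure; series mostly up to about 62 µM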)
Outline: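 Here, a reporter line (HEK293H, beta-lactamase under a UAS) measures PPARd signaling. Compounds are tested against agonist L165041 at 300 nM final concentration over 17 h at 37 C, with fluorescence read after substrate.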

[14] = biological target: Bile acid receptor (Homo sapiens) (UniProt Q96RI1); assay: qHTS assay to identify small molecule antagonists of the farnesoid-X-receptor (FXR) signaling pathway (AID 743217; active means well fitted inhibition curve with a large enough effect in the signal ratio in the repeat runs, not every such curve was filed as active; the % refers to the signal ratio)
Bile acid receptor (Homo sapiens), sequence (Q96RI1 whole entry, looked up): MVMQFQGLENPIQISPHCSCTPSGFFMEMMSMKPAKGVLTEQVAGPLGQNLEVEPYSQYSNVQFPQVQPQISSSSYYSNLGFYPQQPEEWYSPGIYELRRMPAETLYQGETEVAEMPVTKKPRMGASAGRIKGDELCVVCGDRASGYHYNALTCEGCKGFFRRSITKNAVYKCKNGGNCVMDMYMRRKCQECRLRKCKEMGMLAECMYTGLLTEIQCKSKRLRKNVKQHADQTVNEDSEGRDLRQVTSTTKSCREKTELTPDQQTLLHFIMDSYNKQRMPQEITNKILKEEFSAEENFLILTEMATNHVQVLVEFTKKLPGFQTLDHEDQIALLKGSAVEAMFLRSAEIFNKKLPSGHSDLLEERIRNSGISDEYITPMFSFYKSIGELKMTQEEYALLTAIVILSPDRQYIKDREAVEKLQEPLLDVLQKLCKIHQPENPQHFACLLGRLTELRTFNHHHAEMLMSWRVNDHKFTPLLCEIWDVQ
Outline: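 Test compounds are pin-transferred onto FXR-bla HEK 293T cells, then chenodeoxycholic acid is added at 50 uM final. After 16 h at 37 °C, LiveBLAzer B/G substrate is applied for 2 h at room temperature and fluorescence read.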

[15] = biological target: Bile acid receptor (Homo sapiens) (UniProt Q96RI1); assay: qHTS assay to identify small molecule agonists of the farnesoid-X-receptor (FXR) signaling pathway (AID 743220; active means well fitted activation curve with a large enough effect in the signal ratio in the repeat runs, not every such curve was filed as active; the % refers to the signal ratio)
Outline: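 FXR-UAS-bla HEK 293T cells carrying a UAS-driven beta-lactamase reporter were plated for 5 h at 37C/5% CO2, then exposed to DMSO-dissolved Tox21 10K compounds for 16 h at 37C. A LiveBLAzer B/G FRET substrate was loaded for 2 h at room temperature before fluorescence reading.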

[16] = qHTS assay to identify small molecule antagonists of the farnesoid-X-receptor (FXR) signaling pathway - cell viability counter screen (AID 743221; active means well fitted cell-killing curve with a large enough effect in the repeat runs, not every such curve was filed as active; further: nearly all actives have a fitted effect of over 50% in size)
Outline: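 Cytotoxicity is taken from ATP luminescence (CellTiter-Glo, 30 min, room temperature) in FXR-bla HEK 293T cells previously incubated 16 h at 37 C with compound and chenodeoxycholic acid at 50 uM final.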

[17] = biological target: Vitamin D3 receptor (Homo sapiens) (UniProt P11473); assay: qHTS assay to identify small molecule agonists of the vitamin D receptor (VDR) signaling pathway (AID 743222; calls by dose curve)
Vitamin D3 receptor (Homo sapiens), sequence (P11473 whole entry, looked up): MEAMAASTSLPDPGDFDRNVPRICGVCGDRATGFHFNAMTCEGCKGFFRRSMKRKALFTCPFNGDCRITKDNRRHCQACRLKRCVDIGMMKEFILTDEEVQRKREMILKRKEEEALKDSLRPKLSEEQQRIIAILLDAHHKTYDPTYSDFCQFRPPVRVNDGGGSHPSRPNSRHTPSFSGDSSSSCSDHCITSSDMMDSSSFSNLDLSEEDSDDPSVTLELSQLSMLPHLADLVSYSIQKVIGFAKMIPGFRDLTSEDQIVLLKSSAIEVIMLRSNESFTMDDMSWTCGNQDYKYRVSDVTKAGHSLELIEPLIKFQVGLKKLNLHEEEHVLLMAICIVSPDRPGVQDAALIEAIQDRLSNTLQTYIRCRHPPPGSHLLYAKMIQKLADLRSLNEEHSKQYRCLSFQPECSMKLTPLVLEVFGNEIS
Outline: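 Tox21 cell reporter format: VDR-bla line, 16 h compound exposure in 5% CO2 at 37C, then fluorescence intensity after 2 h with LiveBLAzer B/G FRET substrate.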

[18] = biological target: Vitamin D3 receptor (Homo sapiens) (UniProt P11473); assay: qHTS assay to identify small molecule antagonists of the vitamin D receptor (VDR) signaling pathway (AID 743223; active means well fitted inhibition curve with a large enough effect in the signal ratio in the repeat runs, not every such curve was filed as active; the % refers to the signal ratio)
Outline: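 Quantitative HTS in VDR-bla reporter cells stimulated with 1alpha,25-dihydroxyvitamin D3, 3 nM final. Compound exposure 16 h, 37C, 5% CO2. Read-out: beta-lactamase FRET substrate fluorescence, 2 h RT.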

[19] = qHTS assay to identify small molecule agonists of the farnesoid-X-receptor (FXR) signaling pathway - cell viability counter screen (AID 743218); further: nearly all actives have a fitted effect of over 45% in size
Outline: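 Quantitative HTS counter screen measuring ATP-based viability via CellTiter-Glo luminescence in HEK 293T cells carrying a UAS-driven beta-lactamase reporter, after 16 h compound exposure at 37 C.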

[20] = qHTS assay to identify small molecule that activate the aryl hydrocarbon receptor (AhR) signaling pathway - cell viability counter screen (AID 743086);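 further: HepG2 liver cells carrying the AhR DRE luciferase reporter; series mostly up to about 70 µM; nearly all actives have a fitted effect of over 45% in size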
Outline: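 Cytotoxicity counter screen: CellTiter-Fluor signal (30 min, 37 C) in 4000 HepG2 cells/well carrying the DRE-luciferase reporter, following 24 h compound exposure at 37 C.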

Row | Structure (SMILES) | Potency [1] | Potency [2] | outcome [3] | outcome [4] | Potency [5] | Potency [6] | outcome [7] | outcome [8] | outcome [9] | Potency [10] | outcome [11] | Potency [12] | outcome [13] | outcome [14] | outcome [15] | Potency [16] | outcome [17] | outcome [18] | outcome [19] | Potency [20]
1 | CC(C)(C)N(CCO)CCO | inactive | inactive | inactive | inactive | inactive | inactive | inactive | inactive | inactive | inactive | inactive | inactive | inactive | inactive | inactive | inactive | inactive | inactive | – | –
2 | CCN(CC)C(=O)c1ccc(O)c(OC)c1 | inactive | inactive | inactive | inactive | inactive | inactive | inactive | inactive | inactive | inactive | inactive | inactive | inactive | – | – | inactive | inactive | – | inactive | –
3 | CCCCC1CCCCC(=O)O1 (stereo not given) | inactive | inactive | – | inactive | inactive | – | inactive | inactive | – | inactive | – | inactive | inactive | – | – | inactive | inactive | inactive | inactive | inactive
4 | CN(C)CCOC(c1ccc(Cl)cc1)c1ccccn1 (stereo not given) | inactive | inactive | inactive | – | – | – | – | inactive | inactive | inactive | inactive | inactive | inactive | – | – | inactive | inactive | – | – | inactive
5 | CO | inactive | inactive | – | – | inactive | inactive | inactive | inactive | inactive | inactive | – | inactive | – | – | – | inactive | inactive | – | inactive | inactive
6 | COc1ccc(COC=O)cc1 | inactive | inactive | inactive | – | – | inactive | inactive | inactive | – | inactive | inactive | inactive | inactive | inactive | inactive | inactive | – | – | inactive | inactive
7 | C=C(C)C(=O)NCCCN(C)C | inactive | inactive | inactive | inactive | inactive | inactive | inactive | inactive | inactive | inactive | inactive | inactive | – | – | – | inactive | inactive | inactive | inactive | –
8 | C/C=C1\C(=O)C[C@H]2[C@@H]3CCC4=CC(=O)CC[C@]4(C)[C@H]3CC[C@]12C | inactive | inactive | – | – | inactive | – | inactive | inactive | inactive | inactive | – | inactive | – | – | – | inactive | – | – | inactive | inactive
9 | COC(C(=O)O)c1ccccc1 (stereo not given) | inactive | inactive | inactive | inactive | inactive | inactive | inactive | inactive | inactive | inactive | inactive | inactive | inactive | inactive | inactive | inactive | inactive | inactive | inactive | –
10 | CC(C)[C@H](N)C(=O)OCCOCn1cnc2c(=O)[nH]c(N)nc21 | inactive | inactive | inactive | – | – | inactive | inactive | inactive | inactive | inactive | inactive | inactive | inactive | inactive | – | inactive | – | – | – | inactive
11 | O=[N+]([O-])c1ccc(Oc2ccc([N+](=O)[O-])cc2)cc1 | inactive | inactive | inactive | – | – | inactive | inactive | inactive | inactive | inactive | inactive | inactive | inactive | inactive | inactive | inactive | inactive | inactive | – | inactive
12 | COc1cc(CCC(C)=O)ccc1O | inactive | inactive | inactive | – | inactive | – | inactive | inactive | inactive | inactive | inactive | inactive | inactive | inactive | inactive | inactive | inactive | inactive | inactive | –
13 | Nc1ccc2cc(S(=O)(=O)O)ccc2c1 | inactive | inactive | – | – | inactive | – | inactive | inactive | inactive | inactive | inactive | inactive | inactive | inactive | inactive | inactive | inactive | inactive | inactive | –
14 | CC(C)=CC(=O)O | inactive | – | inactive | inactive | inactive | inactive | inactive | inactive | inactive | inactive | inactive | inactive | inactive | – | – | inactive | – | inactive | inactive | inactive
15 | C=C(C)C(=O)OCCC(C)OC(=O)C(=C)C (stereo not given) | inactive | – | inactive | inactive | inactive | inactive | inactive | inactive | inactive | inactive | inactive | inactive | inactive | – | – | inactive | inactive | inactive | inactive | inactive
16 | CC(CCO)CCCC(C)(C)O (stereo not given) | inactive | inactive | inactive | – | inactive | – | inactive | inactive | inactive | inactive | – | inactive | – | – | inactive | inactive | inactive | inactive | – | –
17 | CSc1nc(NC2CC2)nc(NC(C)(C)C)n1 | inactive | – | inactive | inactive | – | – | inactive | inactive | – | inactive | inactive | inactive | inactive | – | – | inactive | – | – | inactive | inactive
18 | c1cc(CN2CCCCC2)cc(OCCCNc2nc3ccccc3s2)c1 | inactive | 26.6 µM (active) | inactive | – | – | inactive | inactive | inactive | inactive | – | – | – | inactive | – | – | inactive | – | – | inactive | –
19 | CCc1cc(S(=O)(=O)O)c2cc(C(C)C)cccc1-2 | inactive | inactive | inactive | inactive | – | – | inactive | inactive | inactive | inactive | inactive | inactive | inactive | – | – | inactive | – | inactive | inactive | –

Source: PubChem BioAssay (Tox21)
